Bioassay records as filed in PubChem BioAssay.
RECQ1 inh = blocks DNA unwinding by human RECQ1; P46063; RECQ1 DNA unwinding, red fluorescence kinetic read; Potency, µM (doses to about 57.3 µM), for the others: at the top dose activity, negative = inhibition, usual class: inhibitors; hit rate 0.54% among 240,000;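 also: plate controls were vehicle for no effect and no enzyme for full effect; nearly all actives have a fitted effect of over 30% in size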
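50 nM RECQ1T1 preincubated 15 min with compound in Tris pH 8.0 buffer with MgCl2, DTT, Tween-20 and 2.5 ug/ml poly(dI-dC); started with 200 nM TAMRA/BHQ-2 forked duplex and 2 mM ATP. Unwinding read as fluorescence (525/598 nm), two reads 2 h apart.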
TDP1 inh = blocks human tyrosyl-DNA phosphodiesterase 1; Q9NUW8; recombinant TDP1, AlphaScreen DNA substrate cleavage; Potency, µM (doses to about 130 µM), for inactives: top-dose activity change, negative = inhibition, most hits filed as inhibitors; hit rate 0.28% among 350,000; AID 485290; also: nearly all actives have a fitted effect of over 40% in size
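Tdp1 1 nM final; 15 min RT w/ cpd; substrate 15 nM, 5 min; beads 10 ug/ml, 10 min; AlphaScreen read. Neg ctrl: no enzyme.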
KAT2A inh = blocks human GCN5L2 histone acetyltransferase; Q92830; GCN5L2 HAT assay, ThioGlo1 CoA-SH fluorescence; Potency, µM (titrated, usually from 58.9 µM), without a hit: at the highest dose activity change, negative = inhibition, most hits filed as inhibitors; hit rate 0.21% among 390,000
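GCN5L2 (20nM final) in 50mM HEPES, 0.1mM EDTA pH 7.5, 0.01% Tween-20 was preincubated 15 min at room temperature with compound, then given ThioGlo1 (50uM), H3(1-25) peptide (75uM) and acetyl-CoA (70uM); CoA-thiol fluorescence (Ex340/Em540) was read at 0 and 20 min.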
BLM helicase inh = inhibitors of human Bloom syndrome helicase BLM. P54132. recombinant BLM DNA unwinding, fluorescence dequenching. Potency, µM (highest dose often 56.1 µM), inactives show at the top dose activity change, negative = inhibition, hits mostly inhibitors. hit rate 0.2% among 350,000. AID 2528;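 also: plate controls were vehicle for no effect and no enzyme for full effect; nearly all actives have a fitted effect of over 35% in size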
KDM4E inh = blocks human JMJD2E demethylase activity; Potency, µM (top dose mostly 57.1 µM), for the others: at the highest dose activity change, negative = inhibition, usual class: inhibitors; JMJD2E catalytic domain, FDH-coupled NADH fluorescence (FDH is formaldehyde dehydrogenase); hit rate 1.6% among 230,000; active = well fitted inhibition curve with a large enough effect, not every such curve was filed as active; inconclusive = small, poorly fitted or top-dose-only effect, or another doubt; inactive = no such curve, though single readings can be large or run the other way;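 also: 0% = wells with enzyme and -100% = buffer wells without enzyme; nearly all actives have a fitted effect of over 50% in size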
APEX1 inh = APE1 (human) endonuclease inhibition | P27695 | recombinant APE1, TAMRA/BHQ-2 abasic DNA cleavage fluorescence | Potency, µM (doses to about 65.8 µM), without a hit: at the top dose activity change, negative = inhibition, usual class: inhibitors | hit rate 0.35% among 350,000 | AID 2517;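 also: plate controls were vehicle for no effect and reference inhibitor for full effect; nearly all actives have a fitted effect of over 55% in size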
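Step 1: APE1 (0.75 nM) with compound, 15 min RT. Step 2: add 50 nM fluorophore/quencher THF duplex. Step 3: three fluorescence reads 60 s apart (525/598 nm); read 3 minus read 1 = reaction progress.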
Numbers without * were called inactive; i = inactive; ? = inconclusive; . = no result given; ! = not confirmed by another sample; [ ] = another dose, or the depositor's remark. Shown is part of a subset that was picked to be rich in hits. Unless noted, calls follow the shape of the dose curve; as a rule, active = well fitted curve in the direction sought with a large enough effect; inconclusive = small, poorly fitted or top-dose-only effect, or another doubt; inactive = no such curve, though single readings can be large; an effect the other way counts as inactive or inconclusive. Unless noted, % is scaled to controls: 0 for no effect and ±100 for the full control effect; potency is read from the fitted curve at half-maximal effect.

SMILES	RECQ1 inh	TDP1 inh	KAT2A inh	BLM helicase inh	KDM4E inh	APEX1 inh
CCCCCCCC/C=C\CCCCCCCC(=O)NCCc1ccc(O)c(O)c1	-25%	12%[56.1 µM]	?	-19%	20µM*!	?
C=CCNc1nnc(Cc2ccc(C(C)C)cc2)c(=O)[nH]1	.	50µM*	-6%	-9%	.	-11%
N#Cc1c(N)sc2c1CCCCCC2	-9%	4%	-7%	-3%	-5%	2%
O=C(OCc1ccccc1)c1ccccc1O	20%	79µM*	-5%	.	.	38%
CC(C)(C)c1ccc(Cn2cnc3c(cnn3C(C)(C)C)c2=O)cc1	.	.	.	.	.	-7%
Cc1ccc2oc(-c3ccccc3)c(O)c(=O)c2c1	i	4%	.	0%	14µM*	0%
O=C(O)c1cc(-c2ccco2)nn1-c1ccc(Cl)cc1	22µM*	14µM*	20µM*	53%	-29%	?
COc1ccc(N2CC(C(=O)Nc3ccc([N+](=O)[O-])cc3Br)CC2=O)cc1 (stereo unspecified)	.	5%	-3%	-2%	.	-5%
Cc1ccc(O)c(NC(=O)c2noc3c2CCCC3)c1	.	0%	-8%	-4%	.	.
Cn1c(-c2ccsc2)c(-c2cccs2)c2cc(Br)ccc21	.	0%	20µM*	.	.	-4%
COc1cccc2c(SCC(=O)N/N=C/c3ccccc3)cc(C)nc12	-6%	3%	-7%	-2%	-10%	-3%
O=C(Nc1cccc(Oc2ccc(C(=O)O)c(C(=O)O)c2)c1)c1ccc(-c2ccccc2)cc1	-24%	45µM*	-1%	-29%	-1%	-7%
C=C(C)C(=O)Nc1cccc(C2=NOC3(C2)C[C@@H](C(N)=O)N(C(=O)c2ccc(Cl)cc2)C3)c1 (stereo partly specified)	13µM*	13µM*	4%	-19%	-19%	?
COc1ccc2cc(C(C)C(=O)OC(C)C)ccc2c1 (stereo unspecified)	.	79µM*	-1%	.	.	9%
C[C@@H]1Cc2c(O)c(O)cc(O)c2C(=O)O1	i	.	-12%	1%	2µM*	?
COc1cccc(/C=N\NC(=O)C2C(=O)NCC2c2ccccc2)c1O (stereo unspecified)	-5%	0%	3%	-1%	28µM*	13%
CN(C)c1ccc(-c2cc(N(C)Cc3ccco3)ncn2)cc1	-6%	.	-15%	-2%	.	-3%
Cc1cc(C(=O)N/N=C/c2cc(N=Nc3ccccc3)ccc2O)n[nH]1	-7%	-1%	-4%	3%	5µM*	-7%
COc1ccccc1CNC(=O)c1c[nH]c2ccc(S(=O)(=O)Nc3cc(C)cc(C)c3)cc2c1=O	.	0%	-10%	-7%	.	.
O=C(O)c1ccc(Cl)c2c1C1C=CCC1C(c1ccccn1)N2 (stereo unspecified)	-9%	?	?	2%	25µM*	25µM*
CCCCC1=CC2=CC(=O)C(C)(OC(=O)CC)C(=O)C2=CN1c1ccccc1 (stereo unspecified)	-7%[11.5 µM]	-4%[21 µM]	-3%	-4%[12.4 µM]	25µM*!	1%[12.4 µM]
COC(=O)CCCC1=CC2=C(c3ccccc3)C(=O)C(C)(OC(=O)C3CCCC3)C(=O)C2=CN1CCN1CCOCC1 (stereo unspecified)	12%[11.5 µM]	-7%[12.3 µM]	-15%	-7%[12.4 µM]	3.2µM*!	0%[12.4 µM]
C/C(=N\NC(=O)c1cc(-c2cccc([N+](=O)[O-])c2)n[nH]1)c1ccccc1O	-1%	0%	?	?	25µM*	-2%
C=CC(=O)NC(C)(C)Cc1ccccc1	0%	4%	18µM*	-1%	6%	3%
CC(=O)c1cc2c(s1)c1cnn(Cc3ccccc3F)c(=O)c1n2C	.	0%	.	.	.	.
SMILES	RECQ1 inh	TDP1 inh	KAT2A inh	BLM helicase inh	KDM4E inh	APEX1 inh
O=C(CNS(=O)(=O)c1ccc(Br)cc1Cl)OCC(=O)c1ccc[nH]1	.	1%[0.505 µM]	-1%	.	.	10%
CCOC(=O)c1ccccc1NC(=O)COC(=O)C1CCCC1	.	.	-7%	.	.	-6%
Cc1coc2c1C(=O)C(=O)c1c-2ccc2c1CCCC2(C)C	?	21%	28µM*	-18%	?	-10%
CCOC(=O)C1=C(C)N=c2s/c(=C/c3ccc(OCC(=O)O)cc3)c(=O)n2C1c1ccc(F)cc1 (stereo unspecified)	.	.	-21%	-7%	.	-40%
O=C(CSc1nnc(Nc2ccccc2F)s1)NC(=O)CN1CCCC1=O	.	14µM*	-10%	.	.	11µM*
CC(=O)NCCNc1ncnc2ccc(-c3ccccc3C#N)cc12	-1%	.	-20%	1%	.	0%
Cc1ccc(SCC(c2ccccc2)N2CCN(C)CCC2=O)cc1 (stereo unspecified)	4%	8%	.	-14%	.	10%
CCCCCCCC/C=C\CCCCCCCC(=O)NCCO	4%	12%[56.1 µM]	-21%	-2%	-2%	?
COc1cc(/C=C2\SC(=S)N(NC(=O)c3ccc(O)c(OC)c3)C2=O)ccc1O	.	.	?	-14%	.	1%
COC(=O)[C@H]1[C@H]2C[C@@H]3c4[nH]c5ccccc5c4CCN3C[C@H]2C[C@@H](OC(=O)c2cc(OC)c(OC)c(OC)c2)[C@@H]1OC	.	.	?	-19%	.	.
Cc1ccc(OCCn2cc(/C=N/NC(=O)c3ccncc3)c3ccccc32)cc1	25µM*	7%	-1%	-2%	-4%	-7%
CCCCC1=CC2=CC(=O)C(C)(OC(=O)CC)C(=O)C2=CN1CCc1c[nH]c2ccccc12 (stereo unspecified)	6%[11.5 µM]	8%[21 µM]	3%	-6%[12.4 µM]	4%[11.4 µM]	1%[12.4 µM]
Cc1ccc(S(=O)(=O)/C=C2\NC(=O)CS2)cc1	i	9%	-22%	-2%	4%	-3%
CCOc1ccc(NCC2CCOC(C)(C)C2)cc1 (stereo unspecified)	-3%	3%	-2%	4%	20µM*	?
Cc1ccc(Nc2c(-c3ccc(C)s3)nc3cccc(C)n23)cc1	.	6%	.	.	.	.
COc1ccc(C(NC(C)=O)c2ccc3cccnc3c2O)c(OC)c1 (stereo unspecified)	-6%	8%	0%	-3%	22µM*	-2%
CCOC(=O)C1=C(C)N=c2s/c(=C\c3ccc(OCC(=O)O)cc3)c(=O)n2C1c1ccccc1OC (stereo unspecified)	.	.	-23%	-20%	.	?
CCCCCCCC/C=C\CCCCCCCCCCCC(=O)O	-23%	.	8.9µM*	-14%	.	-10%
O=C(Cn1sc2ccccc2c1=O)NC12CC3CC(CC(C3)C1)C2	-12%	12%	14µM*	0%	-23%	3%
Cc1ccc(S(=O)(=O)C2CCN(c3nc(-c4cccs4)nc4ccccc34)CC2)cc1	.	-1%	.	.	.	.
O=C1CC(c2ccco2)CC(O)=C1C=NCC1CCNCC1 (stereo unspecified)	i	?	-8%	-3%	10µM*	32µM*
N#Cc1ccccc1Cn1c(=O)n(CCCC(=O)NCc2ccccc2Cl)c(=O)c2ccccc21	.	0%	-11%	3%	.	.
